GPR151 activ: activates the human receptor GPR151 | Q8TDV0 | PathHunter beta-arrestin GPR151 cells, luminescence | activation, % at 11.2 µM | 650,000 tested, 1% active; in the data active means activation above about 4.9%;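 further: 0% = median of compound wells and 100% = cells with positive control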
MITF inh: inhibitors of human MITF. 650,000 tested, 0.91% active. O75030. inhibition, % at 2.6 µM. AlphaScreen MITF homodimerization, bead proximity signal; in the data active means inhibition above about 50%;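 further: 0% = vehicle wells with protein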
TEAD-YAP block: TEAD-YAP interaction inhibition; HEK-TIYL cells, TEAD-Gal4/YAP UAS-luciferase luminescence; inhibition, % at 9.12 µM; 640,000 tested, 1.4% active; AID 1259422; in the data active means inhibition above about 32%;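 further: 0% = median of test compound wells and 100% = reference inhibitor wells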
FBW7 activator: activators of human E3 ligase FBW7; 650,000 tested, 0.13% active; Q969H0; normalized activity (activation), % at 26.1 µM; AlphaScreen FBW7–phospho-cyclin E peptide binding, activator screen; in the data active means normalized activity above about 1.9%;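 further: purified mutant Fbw7 with reduced substrate affinity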
MITF inh conf: confirmation of human MITF inhibitors; shares compounds with MITF inh; AlphaScreen MITF homodimerization, biotin/His-MITF beads; inhibition, % at 2.6 µM; 4,700 tested, 16% active;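 active means inhibition above a cutoff derived from the DMSO control wells, cut at about 28% in these data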;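 further: 0% = MITF dimer wells with DMSO only; inhibitors lower the bead chemiluminescence by keeping MITF from dimerizing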
AlphaScreen DR: counter-screen: compounds optically interfering with AlphaScreen; 480 tested, 6% active; AlphaScreen optical interference counterscreen, cell-free; IC50, µM; shares compounds with MITF inh; call rule not given here
AlphaScreen intf2: optically interferes with AlphaScreen signal | shares compounds with MITF inh | LysRS AlphaScreen counterscreen, signal interference, triplicate | inhibition, % at 2.6 µM | 4,700 tested, 7.6% active | AID 1259376;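 active means inhibition above a cutoff derived from the DMSO control wells, cut at about 30% in these data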
Active calls of the source: *. Sampled rows, rich in hits. Any-hit rate of the full collection: about 3.4%.

COCCn1c(SCc2ccc(C)cc2)nc2c([nH]c3ccccc32)c1=O was read as GPR151 activ 0, MITF inh -9, TEAD-YAP block -5 and FBW7 activator 0.
CSc1ccc(CN2CCN(Cc3cccc4ccccc34)CC2)cc1 was read as GPR151 activ 1, MITF inh 74*, TEAD-YAP block -8, FBW7 activator 0, MITF inh conf 14 and AlphaScreen intf2 20.
`CCCCOc1ccc(OCCOCCN2CCN(CC)CC2)cc1` gave GPR151 activ 0, MITF inh 65*, TEAD-YAP block -2, FBW7 activator 0, MITF inh conf 12 and AlphaScreen intf2 14.
`Cc1cc(N=Cc2ccc([N+](=O)[O-])o2)ccc1S(=O)(=O)O` gave GPR151 activ 0, MITF inh 58*, TEAD-YAP block 2, FBW7 activator 0, MITF inh conf 47*, AlphaScreen DR >6.5 and AlphaScreen intf2 -12.
`CC(Oc1ccc2c(c1)OCO2)C(=O)NNC(=O)Nc1cccc(C(F)(F)F)c1` (stereo not given) gave GPR151 activ 4, MITF inh 11, TEAD-YAP block 10 and FBW7 activator 1.
CNc1oc(-c2ccco2)nc1S(=O)(=O)c1ccc(Br)cc1 was read as GPR151 activ 1, MITF inh 74*, TEAD-YAP block -4, FBW7 activator 0, MITF inh conf 6 and AlphaScreen intf2 11.
For O=C(c1cccnc1)N1CCN(Cc2cccc(Oc3ccccc3)c2)CC1 the results were GPR151 activ -1, MITF inh 70*, TEAD-YAP block 10, FBW7 activator 0, MITF inh conf -5 and AlphaScreen intf2 3.
Screening CCCC1(C(=O)OCC)NC(c2ccc(N(C)C)cc2)C2C(=O)N(C)C(=O)C21 (stereo not given) returned GPR151 activ -1, MITF inh 13, TEAD-YAP block -1 and FBW7 activator 0.
`CS(=O)(=O)N1CCN(Cc2ccc(F)cc2)CC1` gave GPR151 activ -1, MITF inh 62*, TEAD-YAP block 4, FBW7 activator 0, MITF inh conf -8 and AlphaScreen intf2 4.
COc1ccc(CN2CCN(C(=O)CC(C)C)CC2)cc1Br was read as GPR151 activ -2, MITF inh 54*, TEAD-YAP block -4, FBW7 activator 0, MITF inh conf 4 and AlphaScreen intf2 15.
CCOc1cc([N+](=O)[O-])cc(/C=N/NC(=O)COc2c(C)ccc(C)c2C)c1O was read as GPR151 activ 2, MITF inh -3, TEAD-YAP block 0 and FBW7 activator 0.
CN1CCN(C(=O)C2CCCN(S(=O)(=O)c3ccc(F)cc3)C2)CC1 (stereo not given) was read as GPR151 activ 1, MITF inh 74*, TEAD-YAP block -5, FBW7 activator 0, MITF inh conf -11 and AlphaScreen intf2 -3.
`N#Cc1ccc(-c2ccc(OC3CCNCC3)cc2)cc1` gave GPR151 activ 0, MITF inh 18, TEAD-YAP block -42 and FBW7 activator 0.
Screening COc1cc(OC)c(OC)cc1CN1CCN(Cc2cc(OC)c3c(c2)OCO3)CC1 returned GPR151 activ -1, MITF inh 59*, TEAD-YAP block 4, FBW7 activator 0, MITF inh conf -8 and AlphaScreen intf2 -6.
`O=C(Cn1cnc2scc(-c3ccccc3)c2c1=O)Nc1ccccc1C(F)(F)F` gave GPR151 activ -1, MITF inh 7, TEAD-YAP block 19 and FBW7 activator 0.
For COc1ccc(CN2CCN(S(=O)(=O)c3ccc([N+](=O)[O-])cc3)CC2)cc1OCc1ccccc1 the results were GPR151 activ 1, MITF inh 52*, TEAD-YAP block 30, FBW7 activator 0, MITF inh conf 14 and AlphaScreen intf2 23.
For CN(C)C(=O)N1CCN(c2ccc([N+](=O)[O-])cc2)CC1 the results were GPR151 activ 1, MITF inh 6, TEAD-YAP block 5 and FBW7 activator 1.
`COc1ccc(/C=C/C(=O)Nc2ccc(OC(C)C)cc2)cc1` gave GPR151 activ 2, MITF inh -1, TEAD-YAP block -23 and FBW7 activator 0.
